# Data reported in the supplement of paper PMC9433436.
# ± gives the standard deviation of the averaged measurements. In all, about 4,100 sequences were measured (“relative kcat/Km (krel) vs genomic leader AAAGAU”: median about 1.7, highest 2% from about 6.5 on). What follows is part of a selection rich in the highest values, with near analogues and random picks from the rest.
# Biological target: T1, E. coli RNase P holoenzyme (M1 P RNA + rnpA protein) (UniProt P0A7Y8)
# T1 sequence: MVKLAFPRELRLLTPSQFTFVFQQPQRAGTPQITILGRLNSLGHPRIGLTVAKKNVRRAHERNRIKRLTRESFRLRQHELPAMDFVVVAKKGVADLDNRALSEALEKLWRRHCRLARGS
# Assay: relative kcat/Km (krel) vs genomic leader AAAGAU (relative (reference leader = 1)); higher = faster RNase P cleavage
# Method in brief: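 Relative kcat/Km (krel) values came from internal competition kinetics on sequencing read ratios, normalised to the genomic leader and averaged over two technical replicates. A precursor tRNA-Met pool with randomized leader positions −6 to −1 was cleaved by E. coli RNase P holoenzyme (P RNA plus C5 protein) under multiple-turnover conditions at 37 °C. The buffer held 50 mM Tris-HCl pH 8, 100 mM NaCl and 17.5 mM MgCl2, and unreacted precursor was gel-purified at ~5–30% conversion, made into cDNA libraries and Illumina-sequenced.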
# [1] = fraction of substrate reacted: ~9-10% (9.79% repeat 1, 9.1% repeat 2)
# [2] = fraction of substrate reacted: ~13-16% (15.68% repeat 1, 13.17% repeat 2)
# [3] = fraction of substrate reacted: ~26-29% (28.66% repeat 1, 26.4% repeat 2)
Sequence,relative kcat/Km [1],relative kcat/Km [2],relative kcat/Km [3]
ATTTTT,2.48 ± 0.92,2.63 ± 0.22,3.89 ± 1.3
CTCAAA,4.31 ± 1.6,4.92 ± 1.4,8.02 ± 3.1
TGACTT,1.97 ± 0.23,2.77 ± 0.65,3.33 ± 1.3
CATTAT,4.62 ± 1.6,6.32 ± 1.1,8.59 ± 3.6
AATCAT,3.17 ± 2,2.88 ± 0.24,4.38 ± 1.7
TGATAT,1.84 ± 0.025,3.77 ± 0.75,6.11 ± 3.1
TTTTGA,3.16 ± 0.88,4.56 ± 1.3,6.55 ± 2.4
TACAGT,–,–,2.94 ± 2.7
GCCCTC,1.81 ± 0.28,2.28 ± 1.4,3.98 ± 1.6
GGCACC,1.52 ± 1.3,1.01 ± 0.24,2.04 ± 0.18
TACCGA,2.83 ± 0.7,4.89 ± 1.1,7.04 ± 2.7
CGAGAG,0.809 ± 0.14,–,0.931 ± 0.1
TTCGTC,3.53 ± 1.4,4.55 ± 1,6.81 ± 3.2
TTAACT,1.58 ± 0.78,1.54 ± 0.2,2.03 ± 0.47
GCGCAT,1.99 ± 0.76,2.09 ± 1.1,3.07 ± 1.8
CTCCAT,4.25 ± 0.86,5.67 ± 1.3,8.48 ± 4
GTCGGA,–,1.67 ± 1.1,1.51 ± 1.2
GACTAC,4 ± 0.5,6.14 ± 3,8.43 ± 3.9
GACACC,3.17 ± 1.9,3.35 ± 0.2,5.28 ± 1.8
ATCATT,3.39 ± 1.4,4.551 ± 0.032,6.49 ± 2.6
ATCCAA,3.15 ± 0.43,4.2 ± 1.2,6.3 ± 2.3

Sequence,relative kcat/Km [1],relative kcat/Km [2],relative kcat/Km [3]
GTGTCA,1.15 ± 0.97,0.779 ± 0.57,1.49 ± 0.16
TCCGCA,4.56 ± 2.3,5.02 ± 0.26,6.95 ± 2.4
CAAATA,2.33 ± 2.3,1.68 ± 0.092,1.78 ± 0.47
TTTCTA,2.15 ± 0.72,2.3 ± 0.57,2.89 ± 1.2
ACGCAC,1.83 ± 0.3,2.12 ± 0.95,3.59 ± 1.2
CACAGT,–,–,1.95 ± 1.9
AGTCAA,2.58 ± 0.11,4 ± 1.2,6.05 ± 2.9
CTTGTG,–,–,0.748 ± 0.26
GACTCA,3.33 ± 1.5,4.56 ± 0.1,5.69 ± 2.1
GCCTTT,3.36 ± 1.7,3.71 ± 0.066,5.06 ± 1.7
TAATTA,2.15 ± 1.5,2.05 ± 0.57,2.99 ± 1.1
GAAGAA,2.23 ± 0.43,2.71 ± 0.3,2.76 ± 0.48
CTGGCG,0.881 ± 0.58,–,0.461 ± 0.2
GCAAAT,2.24 ± 0.9,2.01 ± 0.39,1.93 ± 0.58
TGTTAG,2.17 ± 1.1,2.36 ± 0.065,4.6 ± 1.1
CGTCAT,2.843 ± 0.013,4.98 ± 1.9,6.96 ± 3.1
GTCTTC,4.4 ± 1.6,5.61 ± 1.7,8.18 ± 3.4
TTCACC,3.91 ± 1.2,5.63 ± 0.6,8.13 ± 3
CGATGC,2.88 ± 0.51,2.7 ± 1.8,4.03 ± 1.4
CTTCTT,2.75 ± 1.4,3.05 ± 0.55,3.45 ± 0.96
CGTCGC,2.49 ± 0.74,3.77 ± 0.95,4.81 ± 1.1

Sequence,relative kcat/Km [1],relative kcat/Km [2],relative kcat/Km [3]
TTTATT,2.77 ± 0.82,3.08 ± 0.42,4.5 ± 2.1
GGGCAT,1.03 ± 0.31,1.51 ± 0.12,2.18 ± 0.97
GGCGAC,2.53 ± 0.11,2.47 ± 1.2,4.08 ± 1.4
GGCTTA,1.58 ± 0.71,1.39 ± 0.29,1.79 ± 0.95
TACATA,3.93 ± 2,4.55 ± 0.65,6.5 ± 2.8
AAGCAC,2.14 ± 1.2,1.53 ± 0.4,3.12 ± 1.2
CTCACC,2.93 ± 0.11,4.4 ± 1.5,6.21 ± 2.6
GAAGGC,1.24 ± 0.64,–,–
TTCAGC,5.19 ± 1.6,6.48 ± 1.2,9.03 ± 3.9
CCATCT,2.12 ± 1.5,1.53 ± 1.1,2.64 ± 0.42
GCTGCC,1.37 ± 0.5,0.461 ± 0.12,0.965 ± 0.29
TACATG,0.765 ± 0.67,1.44 ± 0.13,3.16 ± 1.2
GTCTAT,5.93 ± 2.3,6.62 ± 1.5,9.91 ± 4.4
ACCTCA,3.35 ± 1.8,3.24 ± 0.27,4 ± 1.2
ACGCAT,1.58 ± 0.85,2.23 ± 0.052,3.39 ± 1.3
TCCAGG,–,–,2.14 ± 0.84
CACTAC,4.63 ± 0.25,6.82 ± 2.5,8.23 ± 3.5
CTCCTT,3.67 ± 1.4,4.28 ± 0.77,6.06 ± 2.3
AGCAAT,2.43 ± 0.54,2.33 ± 0.049,3.3 ± 1.1
GCTTTC,2.29 ± 2.1,1.88 ± 0.58,2.09 ± 0.45
CTTTAG,2.44 ± 1.3,2.14 ± 0.24,3.51 ± 0.57
